# Results from the supplement of paper PMC6555819.
# Legend:
# Test in all cases: PBM binding z-score (relative to random genomic background probes); higher = stronger binding; sequences stand for … in GC…GCGATTGACAGCGTAGAATGAAGG
# [1] = system: FXR:RXRa (NR concentration 270 nM, RXRa partner concentration 90 nM)
# Outline: (§1)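 Custom Agilent 4×180K protein-binding microarrays carried double-stranded probes. Their 34-nt variable regions held direct-repeat seeds, single-nucleotide variants, half-site ablations and random human genomic background sequences. Arrays were incubated 1 h with ligand-free nuclear receptor dimers in PBS pH 7.4, 2% milk, 0.02% Triton X-100, 1 mM DTT, 0.2 mg/mL BSA and 0.4 mg/ml salmon testes DNA. Antibodies against each partner (one per run) detected binding, and scanned fluorescence was regression-normalized. Binding z-scores use random background probes as reference.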
# [2] = system: LXRa:RXRa (NR concentration 270 nM, RXRa partner concentration 90 nM)
# Outline: as §1
# [3] = system: LXRa homodimer (NR concentration 270 nM)
# Outline: as §1
# [4] = system: LXRb:RXRa (NR concentration 270 nM, RXRa partner concentration 90 nM)
# Outline: as §1
# [5] = system: LXRb homodimer (NR concentration 270 nM)
# Outline: as §1
# [6] = system: PPARa:RXRa (NR concentration 270 nM, RXRa partner concentration 90 nM)
# Outline: as §1
# [7] = system: PPARg:RXRa (NR concentration 180 nM, RXRa partner concentration 90 nM)
# Outline: as §1
# [8] = system: PPARg:RXRa 270nM:90nM, anti-RXR (NR concentration 270 nM, RXRa partner concentration 90 nM)
# Outline: as §1
# [9] = system: PPARg:RXRa 30nM:10nM, anti-RXR (NR concentration 30 nM, RXRa partner concentration 10 nM)
# Outline: as §1
# [10] = system: PPARg:RXRa 90nM:30nM, anti-RXR (NR concentration 90 nM, RXRa partner concentration 30 nM)
# Outline: as §1
# [11] = system: PPARg:RXRa DBDmut IVT, anti-RXR (DBD mutation: RXRa K156A/R161A, NR concentration 270 nM, RXRa partner concentration 90 nM)
# Outline: as §1
# [12] = system: PPARg:RXRa IVT, anti-PPARg (NR concentration 270 nM, RXRa partner concentration 90 nM)
# Outline: as §1
# [13] = system: PPARg DBDmut:RXRa IVT, anti-PPARg (DBD mutation: PPARg1 K132A/R137A, NR concentration 270 nM, RXRa partner concentration 90 nM)
# Outline: as §1
# [14] = system: PPARg DBDmut IVT, anti-PPARg (DBD mutation: PPARg1 K132A/R137A, NR concentration 270 nM)
# Outline: as §1
# [15] = system: PPARg homodimer (NR concentration 180 nM)
# Outline: as §1
# [16] = system: PXR:RXRa (NR concentration 270 nM, RXRa partner concentration 90 nM)
# Outline: as §1
# [17] = system: PXR homodimer (NR concentration 270 nM)
# Outline: as §1
# [18] = system: RARa:RXR (NR concentration 270 nM, RXRa partner concentration 90 nM)
# Outline: as §1
# [19] = system: RARa homodimer (NR concentration 270 nM)
# Outline: as §1
# [20] = system: RARb:RXRa (NR concentration 270 nM, RXRa partner concentration 90 nM)
# Outline: as §1
Sequence,PBM binding z-score [1],PBM binding z-score [2],PBM binding z-score [3],PBM binding z-score [4],PBM binding z-score [5],PBM binding z-score [6],PBM binding z-score [7],PBM binding z-score [8],PBM binding z-score [9],PBM binding z-score [10],PBM binding z-score [11],PBM binding z-score [12],PBM binding z-score [13],PBM binding z-score [14],PBM binding z-score [15],PBM binding z-score [16],PBM binding z-score [17],PBM binding z-score [18],PBM binding z-score [19],PBM binding z-score [20]
CCAGACAGGTGAAAGTTAACTCAGTCTGGTACGC,-0.0765,0.237,-0.419,0.191,-0.617,2.21,2.62,4.15,1.99,3.83,1.64,1.56,-0.637,-0.25,0.325,0.141,-0.35,0.616,-0.352,1.04
CGTCCAAGGTCCTAGGAGGTCAGTGAAGACAGAT,1.97,1.66,0.256,1.71,-0.518,2.44,0.157,0.654,-0.57,0.21,-0.235,0.579,-1.17,-1.02,1.48,3.01,0.587,2.87,0.328,2.42
CGTCCAAGGTCCGCAGGTCAGTGAAAGCGACGTG,-0.0411,-0.153,-0.475,-0.0275,-1.05,0.735,-0.507,0.0239,-0.651,-0.568,0.12,-0.306,-1.07,-1.27,-0.166,0.139,-0.304,0.547,-0.545,1.89
CCGACTGGGGGAAAGGTTACCATACTCAGTACGA,1.81,2.38,0.42,3.4,3.72,5.42,9.9,9.24,8.87,9.88,2.52,5.31,3.53,3.07,1.86,2.63,0.241,3.24,0.206,2.04
TTACCAAGGTGAGCTCAGGTCGTTGATCCAACTC,1.26,0.561,-0.29,0.42,-1.08,0.894,-0.199,0.203,-0.185,-0.151,1.23,1.8,0.00673,-0.46,-0.274,3.09,-0.622,0.823,-0.956,1.33
TCTCGTAGATCAAGCAGGTTAAGAAAGCCTGAGT,-0.462,-0.196,-0.257,-0.0905,-1.19,0.4,-0.54,0.861,2.47,1.83,1.63,-0.598,-0.611,-0.106,-0.511,0.225,-0.267,0.111,-0.712,-0.255
AATACAGGGTCACTAGGCCAGAATAGGTACGAAT,6.2,5.06,1.04,4.11,1.02,5.95,7.89,6.5,2.7,5.33,3.44,5.78,1.66,1.79,2.05,3.16,0.787,4.21,1.45,4.27
AGCATGAGGTTATACGTAGATCAGGGAAGAAAGT,1.93,1.8,0.246,1.47,0.257,2.43,0.933,0.729,0.259,0.586,0.656,0.149,0.86,0.438,0.658,0.995,0.948,1.38,0.699,1.46
TCAGACAGGTGGAGGTAACTCAGGTACGCAGTCG,0.494,1.77,-0.167,0.998,0.354,0.55,0.357,1.4,3.1,2.3,1.72,-0.0459,0.459,-0.319,0.082,0.506,0.154,0.233,0.265,0.399
CCCACTGGGCCAAGGTCATTGATCAGTCAAAGCA,3.13,2.95,1.44,2.57,-0.562,3.8,4.07,4.12,1.57,3.3,2.96,4.5,-0.866,-1.7,1.75,3.5,1.12,3.45,-0.0237,3.08
AGTCAAAGTTCAGGACGAGGTAACGTAAAGCACG,3.82,3.74,0.999,1.93,0.286,3.46,4.47,4.95,2.17,3.94,-0.443,2.06,0.129,0.321,1.91,2.94,0.827,2.8,0.702,4.26
GCATATAGGTAATACAAGGGGAAAGTCCGATTGT,0.256,0.159,0.0811,-0.078,-0.118,0.754,0.908,0.64,0.337,0.269,4.01,2.14,0.831,0.956,0.379,-0.118,0.0351,0.489,0.339,-0.122
ATACCAAGGTGATCTTGAGGTCGTTGATACTAAC,2.36,2.49,1.86,1.92,0.411,1.91,0.527,0.843,-0.161,0.624,0.853,1.45,0.8,0.628,1.02,3.3,2.03,2.54,0.867,1.71
AGTCAAAGTTCACCAGGTAACGTAAGATTCAGCT,6.31,5.59,3.52,3.85,1.05,5.19,6.96,6.68,3.83,6.1,1.37,4,1.09,1.39,3.02,4.67,2.63,4.15,1.72,5.18
